# Bioassay records as filed in PubChem BioAssay.
# Shiga inhibitor = inhibitors of Shiga toxin in Vero cells; hit rate 9.2% among 290,000; AID 2315; inhibition, % at 38.7 µM; Vero cells, Shiga toxin protein synthesis inhibition reporter; in the data active = inhibition mostly above about 28%, no sharp cut-off; inactive = mostly below about 43%; also: 0% is about no effect
# FMDV antiviral = antivirals against foot and mouth disease virus. FMDV antiviral cell-based qHTS. Potency, µM (series often up to 57.9 µM), without a hit: at the top dose activity change, negative = inhibition, actives largely listed as inhibitors. hit rate 1.2% among 410,000. AID 1159524; calls by dose curve; tested in HEK293T cells; also: read-out not given here; potency is read from the fitted curve at half-maximal effect; % is scaled to controls: 0 for no effect and ±100 for the full control effect; nearly all actives have a fitted effect of over 45% in size
# Cycloheximide cs = counter-screen hit for Shiga toxin inhibitors, cycloheximide; cell reporter, cycloheximide protein synthesis inhibition counterscreen; hit rate 12% among 300,000; max response, %; in the data active = max response mostly above about 13%, no sharp cut-off; inactive = mostly below about 14%; also: read at 38.3 µM for the half of the compounds with a filed dose; 0% is about no effect
# Sm TGR block = S. mansoni TGR enzyme inhibition; hit rate 3% among 360,000; Potency, µM (top dose mostly 114 µM), without a hit: at the top dose activity change, negative = inhibition, actives largely listed as inhibitors; Q962Y6; purified TGR, DTNB reduction, TNB absorbance 405 nm; AID 485364; active = well fitted inhibition curve with a large enough effect; inconclusive = small, poorly fitted or top-dose-only effect; inactive = no such curve, though single readings can be large or run the other way; also: potency is read from the fitted curve at half-maximal effect; % is scaled to controls: 0 for no effect and ±100 for the full control effect; nearly all actives have a fitted effect of over 60% in size
#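 Kinetic colorimetric format: TGR-catalysed, NADPH-driven DTNB reduction monitored via TNB absorbance. Enzyme dispensed at 20 nM; compound exposure 15 min at room temperature before reaction start.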
# * = called active by the depositor; i = inactive; ? = inconclusive; nt = no result given. A selection: hits, their analogues and other compounds. The true share with any hit is near 12%.
SMILES,Shiga inhibitor,FMDV antiviral,Cycloheximide cs,Sm TGR block
O=C(/C=C(\O)c1ccccc1)c1ccccc1O,nt,49%,nt,nt
COc1ccc(CNC(=S)Nc2cccc(OC)c2)cc1,9,28%,-3,0%
CCOC(=O)c1ccc(NC(=S)NCCC2=CCCCC2)cc1,-3,-18%,3,7%
O=C(CSc1ncn[nH]1)c1ccc2c(c1)OCO2,30,29%,14*,-4%
Cn1cnc2cc(OC(=O)c3ccccc3)ccc21,108*,nt,48*,13%
Nc1nonc1C(=O)N/N=C/c1cc(Br)ccc1O,82*,44%,32*,3%
Cc1ccc2c(c1)c1c(c(=O)n(-c3cccc(Cl)c3)c(=O)n1CC(=O)NCCC1=CCCCC1)n2C,nt,-5%,nt,7%
Cc1c(C(=O)N2CCCC(C)C2)sc2ncnc(NCCN3CCCCC3)c12 (stereo not given),nt,1%,nt,nt
CCN(CC)S(=O)(=O)c1cc(NC(=O)CCCOc2ccc(C(C)=O)cc2)ccc1C,-11,16µM*,-2,-7%
C/C(=N\NC(=O)c1ccoc1C)c1ccccc1,64*,51%,44*,-8%
CCOC(=O)N/N=C(\C)c1ccc(Br)cc1,65,nt,31*,2%
O=Cc1ccc(OCc2ccc3c(c2)OCO3)cc1,nt,39%,35*,-2%
CCc1ccc(N2CCn3c2nc2c3c(=O)n(C/C=C/c3ccccc3)c(=O)n2C)cc1,nt,6%,nt,7%
COc1ccccc1NC(=O)CSc1oc(-c2ccccc2)nc1S(=O)(=O)c1ccccc1,nt,-15%,nt,-6%
COc1ccc(NC(=O)c2c(NCc3cccs3)sc3c2CCCCC3)cc1,nt,58%,nt,18µM*
CC(=O)C1=C(C)OC(N)=C(C#N)C1c1cc([N+](=O)[O-])ccc1Cl (stereo not given),9,-16%,8,22µM*
O=C1c2cccc3c([N+](=O)[O-])ccc(c23)C(=O)N1Cc1cccnc1,15,-4%,7,25µM*
Cc1ccc(/C=C2\SC(=S)N(/N=C/c3cc([N+](=O)[O-])ccc3O)C2=O)o1,24,11%,19*,8.9µM*
CCOC(=O)c1c(NC(=O)CCS(=O)(=O)c2ccccc2)sc2c1CC(C)(C)NC2(C)C,-10,-8%,5,40µM*
O=C(CCC1COc2ccccc2O1)NCc1ccco1 (stereo not given),-8,-29%,-3,40µM*
CC1CCCCC1NC(=O)/C(C#N)=C/c1ccc2c(c1)OCCO2 (stereo not given),39*,0%,14,1%
CC(NC(=O)c1ccc(F)cc1)c1nc2ccccc2[nH]1 (stereo not given),nt,6%,nt,-2%
CCOc1ccccc1NC(=O)CN1C(=O)COc2ccc(S(=O)(=O)N3CCCCCC3)cc21,nt,4%,nt,0%
O=C(COC(=O)CCc1nc2ccccc2c(=O)[nH]1)NC1CCS(=O)(=O)C1 (stereo not given),26,-5%,34*,-9%
CC(C)Oc1ccc(C2CC(=O)N(C)C2=O)cc1 (stereo not given),23,17%,-3,5%
SMILES,Shiga inhibitor,FMDV antiviral,Cycloheximide cs,Sm TGR block
Cn1cc(/C=N/NC(=O)c2ccccc2O)c2ccccc21,53,43%,25*,1%
c1ccc(-c2nc3c4ccccc4ccn3c2CN2CCOCC2)cc1,64*,20%,49*,12%
CC(=O)c1cccc(NC(=O)CSc2nc3ccccc3nc2Cc2ccc(F)cc2)c1,nt,-11%,nt,6%
COc1cc(OC)c(NC(=O)CC(c2cccs2)N2Cc3ccccc3C2=O)cc1Cl (stereo not given),nt,36%,nt,-8%
COC(=O)C1CCN(C(=O)c2ccc3nccnc3c2)CC1,-6,-6%,5,0%
COc1ccc(/C=C2/CCCC(C(=O)C(F)(F)F)=C2O)cc1OC,25,-9%,12,?
O=C(COC(=O)c1ccc(-c2ccc([N+](=O)[O-])cc2)o1)NC(=O)NC12CC3CC(CC(C3)C1)C2,-4,-11%,-4,-11%
c1ccc(COc2ccc(OCCN3CCCC3)cc2)cc1,69*,33%,50*,8%
COc1ccc(C(=O)Nc2ccccc2C(N)=O)cc1,94*,28%,27*,-9%
Cc1c(C(=O)Oc2cccc3ccccc23)cnn1-c1ccccc1,151*,-9%,45*,-4%
CCOc1ccc2nc(NC(=O)C3=NN(c4ccccc4)C(=O)CC3)sc2c1,55,4%,30*,19%
CCC(C)c1ccc(NC(=O)c2cccnc2)cc1 (stereo not given),59*,0%,43*,-9%
CCOC(=O)c1c(NC(C)=O)c2c3c(sc2n1Cc1nc(-c2ccccc2OCC)oc1C)CCCC3,nt,3%,nt,16%
CC(=O)Nc1sc(N/N=C/c2ccccc2)nc1-c1ccc(C)cc1,31,37%,18*,8%
COc1ccc(NC(=O)c2ccc3[nH]c(C)c(C)c3c2)cc1,48*,46%,39*,14%
O=C(COc1ccccc1)NNc1nc2ccccc2s1,63*,12%,34*,6%
COC(=O)c1nnn(-c2cccc(C)c2)c1N,nt,-7%,nt,1%
CN(Cc1ccc(-n2cccn2)cc1)C(=O)c1cnn2c1NC(c1ccco1)CC2C(F)(F)F (stereo not given),12,25µM*,7,?
Cc1ccc(S(=O)(=O)N/N=C/c2ccc(O)c(O)c2)cc1[N+](=O)[O-],128*,47%,45*,?
Cc1ccc(NC(=O)CCn2nnc3ccccc32)c(C)c1,-10,38%,-3,-11%
O=C(NCc1cccs1)c1ccc(Cn2c(SCc3ccccc3)nc3cccnc32)cc1,nt,-26%,nt,1%
COC(=O)c1ccc(C2c3c(oc4ccccc4c3=O)C(=O)N2c2nc(C)c(C(=O)OC)s2)cc1 (stereo not given),nt,-5%,nt,3%
COc1cccc(NC(=O)CNC(=O)c2ccc(C)cc2)c1,4,9%,6,2%
Cc1ccc2[nH]c3c(NCCCN4CCCC4=O)ncnc3c2c1,71*,17%,31*,1%
Cc1ccc(C(=O)Cn2nnc3ccccc32)cc1,66*,30%,38*,5%
SMILES,Shiga inhibitor,FMDV antiviral,Cycloheximide cs,Sm TGR block
O=C1OCc2cccc3cccc1c23,-8,7%,-4,-26%
COc1ccc(NC(=O)C2CCC(CNS(=O)(=O)c3ccc(Br)s3)CC2)c(OC)c1 (stereo not given),nt,-11%,nt,0%
C=C1CCN(C(CC(C)C)C(=O)O)S(=O)(=O)c2ccccc21 (stereo not given),-4,nt,6,nt
CC1CCC(NC(=O)CCc2cn(Cc3ccc(F)cc3)c3ccccc23)CC1 (stereo not given),nt,0%,nt,-1%
Cc1ccc(C)c(/C=N/Nc2nc3ccccc3c(=O)n2O)c1,34*,30%,22*,15%
Cc1ncc2c(c1CNC(=O)/C=C/c1cccs1)CCN(C(=O)c1c(C)noc1C)C2,nt,-5%,nt,nt
O=C(CN1C(=O)/C(=C/c2c(F)cccc2Cl)Oc2ccccc21)NCc1ccco1,77*,nt,39*,-3%
Cc1ccc(C)c(NC(=O)CSc2nnc(-c3n[nH]c4ccccc34)o2)c1,-2,-17%,-1,-17%
CC1CCN(c2ccc3c(c2)S(=O)(=O)c2cccc(C(=O)NC[C@@H]4CCCO4)c2C3=O)CC1,nt,17%,nt,nt
COC(=O)c1ccc(-c2nc(-c3ccc(Br)o3)no2)cc1,30,49%,21*,-19%
OCC(O)/C=N/Nc1nc2ccccc2s1 (stereo not given),48*,40%,6,-2%
